Shown are actives, neighbours in structure and some others; about 11% of the full set was active somewhere.
HttQ103 aggreg = qHTS Multiplex Assay to Identify Dual Action Probes in a Cell Model of Huntington: Aggregate Formation (GFP) | Potency, µM (doses to about 46.1 µM), without a hit: at the highest dose activity change, negative = inhibition, hits mostly inhibitors | PC12 HttQ103-GFP aggregates, Acumen cytometry, 40 h | actives 1.1% (n = 220,000); note: potency is the fitted concentration of half-maximal effect; % is set by controls: 0 for no effect and ±100 for the full control effect; nearly all actives have a fitted effect of over 60% in size
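Inducible Q103 Huntingtin exon 1–GFP PC12 line, 1500 cells/well in phenol red free DMEM with 5% equine and 5% calf serum. Tebufenozide 100 nM induced expression; compounds titrated; aggregates quantified by cytometry.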
PNC assembly inh = High Content Assay for Compounds that inhibit the Assembly of the Perinucleolar Compartment | PC3M PTB-GFP, PNC prevalence imaging, 16 h; hits give low values | activity change (PNC), negative = inhibition, % at 10 µM | actives 3.1% (n = 140,000) | AID 2417, 2010;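 active = readout at or below -70, meaning at least 70% loss of cells showing the perinucleolar compartment, a nuclear body marking cancer cells; inconclusive = readout between -30 and a set limit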;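 note: plate controls were DMSO wells for no effect and camptothecin positive control wells for full effect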
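Compounds are pinned in duplicate onto adhered PC3M cells stably expressing GFP-tagged PTB and incubated 16 h at 37 C. Cells are then fixed, nuclei stained with Hoechst, and PNC-positive cells counted.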
CBFb RUNX1 block = qHTS Assay for Compounds Blocking the Interaction Between CBF-beta and RUNX1 for the Treatment of Acute Myeloid Leukemia; Runt-related transcription factor 1 (Homo sapiens) + Core-binding factor subunit beta …; AlphaScreen CBFb-His/RUNX1-biotin binding, biochemical; Potency, µM (titrated, usually from 59.8 µM), without a hit: at the highest dose activity, negative = inhibition, hits mostly inhibitors; 230,000 tested, under 10 active; note: % of control where 0% means no effect
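His-tagged CBF-beta and biotinylated RUNX1 (30 nM each) were premixed 20 min at room temperature, exposed to compound for 15 min, then given nickel-chelate and streptavidin AlphaScreen beads (50 ng each). After 90 min, AlphaScreen signal was read.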
ALDH1A1 block = qHTS Assay for Inhibitors of Aldehyde Dehydrogenase 1 (ALDH1A1) | Aldehyde dehydrogenase 1A1 (Homo sapiens), P00352 | Purified ALDH1A1, NADH fluorescence, propionaldehyde substrate | Potency, µM (series often up to 75.3 µM), for inactives: at the top dose activity, negative = inhibition, most hits filed as inhibitors | actives 7.3% (n = 220,000) | AID 1030, 2008; active = well fitted inhibition curve with a large enough effect, not every such curve was filed as active; inconclusive = small, poorly fitted or top-dose-only effect, or another doubt; inactive = no such curve, though single readings can be large or run the other way;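 note: potency is the fitted concentration of half-maximal effect; plate controls were no enzyme wells and a reference inhibitor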
Target sequence (P00352 whole entry, looked up): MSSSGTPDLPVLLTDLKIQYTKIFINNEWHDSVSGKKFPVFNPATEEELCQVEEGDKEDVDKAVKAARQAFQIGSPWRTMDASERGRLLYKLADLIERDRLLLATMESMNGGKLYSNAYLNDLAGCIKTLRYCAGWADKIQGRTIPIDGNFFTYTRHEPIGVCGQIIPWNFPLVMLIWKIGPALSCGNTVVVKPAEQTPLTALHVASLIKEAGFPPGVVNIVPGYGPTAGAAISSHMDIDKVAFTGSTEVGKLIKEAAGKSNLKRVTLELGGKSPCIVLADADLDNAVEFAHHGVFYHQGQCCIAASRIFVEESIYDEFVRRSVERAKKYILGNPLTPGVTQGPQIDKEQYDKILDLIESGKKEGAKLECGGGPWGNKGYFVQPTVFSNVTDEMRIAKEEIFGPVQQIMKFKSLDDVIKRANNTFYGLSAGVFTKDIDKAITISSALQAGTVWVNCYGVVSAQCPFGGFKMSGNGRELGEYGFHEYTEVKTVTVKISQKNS
HPGD inh = qHTS Assay for Inhibitors of HPGD (15-Hydroxyprostaglandin Dehydrogenase) | actives 4.3% (n = 150,000) | AID 894, 2007 | purified HPGD, NADH fluorescence kinetic, PGE2 substrate | Potency, µM, for inactives: at the highest dose activity change, negative = inhibition, most hits filed as inhibitors; active = well fitted inhibition curve with a large enough effect, not every such curve was filed as active; inconclusive = small, poorly fitted or top-dose-only effect, or another doubt; inactive = no such curve, though single readings can be large or run the other way; note: potency is the fitted concentration of half-maximal effect; % is set by controls: 0 for no effect and ±100 for the full control effect
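20 nM HPGD preincubated 15 min at room temperature with compound in 50 mM Tris-HCl pH 8, 0.01% Tween 20. Started with 1 mM NAD+ and 30 uM prostaglandin E2; NADH fluorescence (360/450 nm) read 5 times over 30-s intervals, last minus first.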
HTT cytoprotect = qHTS Multiplex Assay to Identify Dual Action Probes in a Cell Model of Huntington: Cytoprotection (ATP); AID 1471, 2008; Potency, µM (titrated, usually from 56.4 µM), for the others: cytoprotection (ATP increase), actives largely listed as activators; actives 0.14% (n = 230,000); PC12 HTT-Q103 induced, cytoprotection, ATP luminescence, 40 h; note: potency is the fitted concentration of half-maximal effect; % of control where 0% means no effect; nearly all actives have a fitted effect of over 45% in size
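PC12 cells with ecdysone-inducible HTT exon 1 Q103-GFP, induced with 100 nM tebufenozide and co-treated with library compounds in a dose series (1536-well, 1500 cells/well). Cytoprotection read as ATP content by ATPlite luminescence.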
An asterisk follows results filed as active; ? = inconclusive; . = no result given; [ ] = another dose, or the depositor's remark. Unless noted, calls come from the whole dose curve; as a rule, active = well fitted curve in the direction sought with a large enough effect; inconclusive = small, poorly fitted or top-dose-only effect, or another doubt; inactive = no such curve, though single readings can be large; an effect the other way counts as inactive or inconclusive.

SMILES | HttQ103 aggreg | PNC assembly inh | CBFb RUNX1 block | ALDH1A1 block | HPGD inh | HTT cytoprotect
CCOC(=O)CSC1=C(C#N)C(=O)NC(c2ccc(OC)c(OC)c2)S1 (centres undefined) | 7.0% | 27.0 | -1.7% | ? | -14.3% | -20.8%
O=C(O)CCSc1ccccn1 | 5.8% | . | 13.4% | ? | . | 8.2%
CN(C)c1ccc(-c2nc(NC3CCNCC3)c3ccccc3n2)cc1 | . | . | . | -5.3% | -14.2% | -96.3%
Cc1cc([N+](=O)[O-])nn1CCCC(=O)Nc1sc2c(c1C(N)=O)CCC(C)C2 (centres undefined) | 30.0% | -13.4 | 1.4% | ? | 15.8µM* | ?
CCOc1ccc(NC(=O)CCS(=O)(=O)c2ccc3c(c2)CCCN3C(C)=O)cc1 | 1.3% | -13.1 | -3.3% | 18.9µM* | -5.1% | ?
O=C(O)COc1ccccc1/C=C1\SC(=O)N(Cc2ccc(F)cc2)C1=O | ? | . | 3.0% | -6.1% | . | 23.3%
NC1=NCC2c3ccccc3Cc3ccccc3N12 (centres undefined) | -1.2% | . | -8.8% | . | . | 13.0%
COc1ccc(CN(C)C(=O)CCl)cc1 | 12.6µM* | . | 11.5% | 0.501µM* | . | ?
O=C(O)c1ccc(S(=O)(=O)N[C@H](Cc2ccc(O)cc2)C(=O)O)cc1 | . | . | -22.3% | . | . | .
CC(C)CCOc1ccc(-c2c(=O)n(OCc3ccc([N+](=O)[O-])cc3)c3ccccc3[n+]2[O-])cc1 | -7.5% | 16.1 | -3.1% | ? | ? | -20.4%
CCc1ccc(N(C(=O)c2csnn2)C(C(=O)NCc2ccccc2)c2ccco2)cc1 (centres undefined) | ? | 50.8 | 0.6% | 7.94µM* | -13.6% | -15.3%
[N-]=C=C1C(=O)NC(=O)C([n+]2ccc(-c3ccncc3)cc2)C1c1ccccc1C(F)(F)F (centres undefined) | -22.2%[9.22 µM] | . | 13.9% | . | . | 2.1%[10 µM]
CCNc1ncc2nc(-c3ccccc3)c(=O)n(C3CC3)c2n1 | . | . | . | ? | ? | -120.8%
O=C(CCCSc1ccccc1)Nc1nc(-c2ccco2)c(-c2ccco2)s1 | -11.8% | -24.4 | ? | ? | ? | 10.2%[10 µM]
Cc1ccc(-c2nnc3n2CCCCC3)cc1 | 6.9% | -24.0 | 0.4% | -9.6% | 5.01µM* | 8.0%
Cc1ccc(S(=O)(=O)NCCCCCC(=O)Nc2nccs2)cc1 | 22.8% | 32.4 | 2.0% | 15.8µM* | -5.9% | -2.8%
COc1ccc(-c2[nH]ncc2CNCCn2cccn2)c(F)c1 | -6.6%[9.22 µM] | . | -0.1% | 1.4% | . | 11.4%[10 µM]
COc1ccccc1CN(C)C(=O)C1COc2ccccc2O1 (centres undefined) | -9.8% | ? | 7.7% | -3.3% | 7.08µM* | 8.6%
NC(=O)Cn1nc([N+](=O)[O-])nc1Oc1ccccc1F | 5.8% | . | -2.8% | -2.3% | . | -18.6%
CCc1cccc(CC)c1NC(=O)COC(=O)/C(C#N)=C/c1ccc(OC)cc1 | 9.7% | -12.5 | 6.3% | -14.2% | -15.9% | .
CCc1cc2c(=O)c(-c3cscn3)coc2c(CN(C)C)c1O | 11.2µM* | ? | 8.4% | ? | ? | -37.4%[10 µM]
CCC(Oc1ccccc1)C(=O)Nc1nnc(C(F)(F)F)s1 (centres undefined) | 25.1µM* | ? | 6.1% | -10.9% | -3.0% | -0.3%[10 µM]
O=C(c1cc2ccccc2c(=O)o1)N1CCCCCC1 | ? | 2.9 | -1.5% | ? | 17.8µM* | -1.3%[10 µM]
CCc1ccc(C(=O)CSc2n[nH]c(C)n2)cc1 | -6.4% | -29.8 | 3.8% | 11.2µM* | 35.5µM* | -8.1%
CCC1(C)NC(=O)N(CC(=O)Nc2sc3c(c2C(=O)OC)CCCCC3)C1=O (centres undefined) | 13.9% | 17.2 | 0.0% | ? | -3.6% | 0.7%[10 µM]
